Screens from PubChem BioAssay.
CYP2C19 act – cytochrome P450 2C19 (human) activation | P33261 | recombinant CYP2C19, luciferin-H EGE luminescence; hits give high values; 0 = fully inhibited enzyme, 1 = untreated enzyme | activation factor at 5 µM | 96,000 tested, under 10 active;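 active means activation factor of at least 2 at 5 µM in the primary screen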
CYP2C9 act – increases human cytochrome P450 2C9 activity; activation factor at 5 µM; recombinant CYP2C9, luciferin-H conversion, luminescence; hits give high values; factor 1 = untreated enzyme, 0 = blocked; AID 1024; actives 1.4% (n = 96,000);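 active means activation factor of 2 or more for CYP2C9 at a 5 µM dose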
Target sequence (P11712 whole entry, looked up): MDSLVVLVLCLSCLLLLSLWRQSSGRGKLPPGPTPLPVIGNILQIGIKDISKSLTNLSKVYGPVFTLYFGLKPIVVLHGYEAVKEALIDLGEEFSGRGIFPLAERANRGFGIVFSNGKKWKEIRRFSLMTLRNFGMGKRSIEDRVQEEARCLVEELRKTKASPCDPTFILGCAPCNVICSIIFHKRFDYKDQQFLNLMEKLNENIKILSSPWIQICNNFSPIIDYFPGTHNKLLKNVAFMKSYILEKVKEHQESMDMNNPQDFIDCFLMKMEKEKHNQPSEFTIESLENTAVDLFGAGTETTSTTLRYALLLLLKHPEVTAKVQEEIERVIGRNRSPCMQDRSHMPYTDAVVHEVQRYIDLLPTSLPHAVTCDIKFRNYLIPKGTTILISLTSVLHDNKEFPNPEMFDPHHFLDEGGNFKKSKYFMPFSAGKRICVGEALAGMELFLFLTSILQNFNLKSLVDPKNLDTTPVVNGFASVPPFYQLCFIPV
Cav3 T inh – inhibitors of human Cav3.2 T-type calcium channel. AID 449739. O95180. actives 4% (n = 100,000). B-score at 10 µM. Cav3.2-expressing cells, Fluo-4 calcium fluorescence FDSS; hits give low values;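 active means single-dose well whose peak fluorescence ratio is a statistical outlier from its plate by either plate-standardised score or position-corrected B-score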
CYP2C9 inhib – human CYP2C9 inhibition; P11712; CYP2C9 Supersomes, luciferin-H conversion, luminescence; inhibition, % at 5 µM; actives 20% (n = 96,000);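 active means blocking of liver enzyme CYP2C9 beyond about 50% at 5 µM, limit read from the data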
CYP2C19 inhib – human CYP2C19 inhibition | P33261 | CYP2C19 Supersomes, luciferin-H EGE luminescence, 30 min | inhibition, % at 5 µM | actives 21% (n = 96,000) | AID 778;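 active means CYP2C19 inhibition above a set limit at 5 µM in the primary screen, cut at about 50% in these data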
Each line names hits and unclear results; the compound was inactive in the other large screens. In the library only some 27% were active in any assay of this set; here they are far more common.

COC(=O)c1ccc(Oc2nc(Nc3ccc(C)c(C)c3)nc(N(C)C)n2)cc1	CYP2C9 inhib 71, CYP2C19 inhib 56
CCOC(=O)CSc1nc2cc(C)ccc2cc1C#N	none
N#Cc1ccc(-c2cccnc2)nc1SCC(=O)Nc1sc2c(c1C#N)CCC2	none
COc1ccc(S(=O)(=O)NCCc2c(C)nn(C)c2Oc2ccccc2)cc1	CYP2C19 inhib 87
COC(=O)C1=C(C)NC(=O)/C1=C\c1cc(C)n(-c2cccc(C)c2)c1C	CYP2C9 inhib 84, CYP2C19 inhib 79
Nc1ccc(Cc2nc3c(ccc4ccccc43)[nH]2)cc1	CYP2C19 inhib 85.9
Cc1ccc(C)c(C(=O)Cn2ncc(Cl)c(Cl)c2=O)c1	CYP2C9 act 2.1
CN(C(=O)c1ccncc1)C1CC(C)(C)N(O)C(C)(C)C1	CYP2C19 inhib 96 (no result: Cav3 T inh)
CCCN(CCC)CCNc1c(N2CCN(C(=O)OCC)CC2)c(=O)c1=O	none
COc1ccc(Br)cc1/C=C/C(=O)Nc1c(C)cccc1C	CYP2C9 act 2.1
COc1ccc(-c2oc(NC(=O)CSc3ncn[nH]3)c(C#N)c2-c2ccc(OC)cc2)cc1	CYP2C9 inhib 70
COc1ccc(Nc2nccc(OC)c2C#N)cc1	none
O=C(Cn1cc2c(n1)CCCCC2)NCc1cccs1	none (no result: CYP2C19 act, CYP2C9 act, CYP2C9 inhib, CYP2C19 inhib)
COc1ccc(OC)c(NC(=O)c2ccc(CN(c3cc(Cl)ccc3C)S(=O)(=O)c3ccccc3)cc2)c1	none
Cc1ccc(-c2nn3nnnc3c3ccccc23)cc1	none
CCOC(=O)Cn1nnnc1C(CC)N(Cc1ccccc1)Cc1cc2cc(C)ccc2[nH]c1=O (stereo unspecified)	CYP2C9 inhib 54, CYP2C19 inhib 58
C=C(C)c1ccc(C(C)(C)NC(=O)NCc2ccco2)cc1	CYP2C9 inhib 81, CYP2C19 inhib 90
CCc1ccccc1NC1=NCC(=O)N1Cc1ccccc1	none
O=C(Nc1ccc(C(=O)N2CCCC2)cc1)c1ccc2c(c1)OCO2	none
OCC[C@H]1C[C@H](O)[C@@H](O)[C@@]2(CCCO2)O1	none (no result: CYP2C19 act, CYP2C9 act, CYP2C9 inhib, CYP2C19 inhib)
CCc1c(C)[nH]c2c(C)cccc2c1=O	none
O=C(CCCc1nc(-c2ccccc2Cl)no1)NC1CCCCC1	none
Cn1c(COc2ccccc2)nnc1SCCC(=O)Nc1ccccc1	CYP2C9 inhib 88, CYP2C19 inhib 74
CC(OC(=O)c1cc2sccc2n1C)C(=O)NCc1ccc(F)cc1 (stereo unspecified)	CYP2C9 inhib 74, CYP2C19 inhib 78
CC(=O)N1CCN=C1SCc1ccc(Cl)cc1	none
CC(Nc1c([N+](=O)[O-])c(=O)oc2ccccc12)C(Cl)c1ccccc1 (stereo unspecified)	CYP2C19 inhib 97
CCn1cc(C(=O)NC2CCc3ccccc32)c(=O)c2ccc(C)nc21 (stereo unspecified)	none
CCc1cccc2c(SC(C)C(=O)NCC3CCCO3)nc(-c3ccccc3)nc12 (stereo unspecified)	CYP2C9 inhib 60.8
CCn1c(C(C)NC(=O)Cc2ccccc2)nc2ccccc21 (stereo unspecified)	none
CC1Cc2ccccc2N1Cc1nc2cc(C(F)(F)F)ccc2c(=O)[nH]1 (stereo unspecified)	CYP2C9 inhib 51
CCOC(=O)c1c(C)oc2c1c(C=NCC1CCCO1)c(O)c1ccccc12 (stereo unspecified)	none (no result: Cav3 T inh)
Cc1ccsc1C(=O)Nc1ccccc1N1CCOCC1	none
Fc1cccc(CSc2nc3ncccc3[nH]2)c1	none
Cc1cc(Cl)ccc1NC(=S)NCc1ccc(Cl)cc1	CYP2C9 inhib 52, CYP2C19 inhib 52
CCc1nc2ccc(C)cc2c(C(=O)NC2CCCCC2C)c1C (stereo unspecified)	CYP2C9 inhib 70.8
O=C1CC(c2ccsc2)c2cc3c(cc2N1)OCCO3 (stereo unspecified)	none
O=c1c2oc3ccccc3c2ncn1Cc1ccccc1Cl	none
O=C1c2cnc3nc(SCc4ccccc4)nn3c2CC2c3ccccc3CCN12 (stereo unspecified)	none
c1cncc(CNc2ccc3c(c2)OCO3)c1	CYP2C9 inhib 83, CYP2C19 inhib 89
NC(=O)c1sc2nc3c(c(-c4ccc(Cl)cc4)c2c1N)CCCC3	none
Cc1ccc(-c2ccc(=O)n(CCC(=O)NCc3ccccn3)n2)cc1	none
O=C(NC1CCCC1)C(c1cccs1)N(Cc1ccco1)C(=O)c1csnn1 (stereo unspecified)	none
CCC(c1nnc(SCC(=O)Nc2ccc(C(=O)Nc3ccccc3OC)cc2)o1)N(C)C (stereo unspecified)	none
CC(C)N(Cc1nc(-c2ccc(Cl)cc2)no1)C(=O)C(c1ccccc1)c1ccccc1	Cav3 T inh -4.3, CYP2C9 inhib 54
Cc1c(C#N)c2ncn(Cc3ccccc3)c(=O)c2n1-c1ccccc1	CYP2C9 inhib 63
